High-throughput results deposited in PubChem BioAssay by National Center for Advancing Translational Sciences (NCATS).
NPC1 prom act: NPC1 promoter activation. Huh7 NPC1 promoter luciferase reporter, 24 h. Potency, µM (series often up to 9.22 µM), without a hit: top-dose activation, actives largely listed as activators. 320,000 tested, 2.4% active. AID 485313; further: % of control where 0% means no effect; nearly all actives have a fitted effect of over 60% in size
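Luminescence from an NPC1 promoter-driven luciferase reporter in stably transfected Huh7 cells was measured after 24 h compound treatment at 37 °C, followed by 10 min ambient incubation with luciferase detection reagent.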
ELG1 genotox: genotoxicity induction in ELG1-luciferase HEK293T cells | 330,000 tested, 1.3% active | Potency, µM (top dose mostly 46 µM), for the others: top-dose activity change, positive = activation, actives largely listed as activators | AID 504466 | HEK293T ELG1-luciferase reporter, luminescence, 16 h; further: % of control where 0% means no effect; nearly all actives have a fitted effect of over 60% in size
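HEK293T cells expressing luciferase-tagged ELG1 were treated with compound or DMSO for 16 hr at 37°C. Luciferase activity was then read after 30 min with ONE-Glo at room temperature; rising signal flags genetic stress.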
SMN2 splice up: increases expression of the SMN2 splice variant | 210,000 tested, 2.8% active | Potency, µM (doses to about 46.1 µM), for the others: at the top dose activity change, positive = activation, hits mostly activators | AID 1458 | HEK293 SMN2-luciferase splicing reporter, luminescence, 30-36 h; further: % of control where 0% means no effect; nearly all actives have a fitted effect of over 55% in size
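HEK293 cells carry an SMN2 […]–luciferase reporter in which exon 7 inclusion puts luciferase in frame. Cells were plated 10-12 h before compound addition, then incubated 30-36 h at 37C. ONE-Glo luminescence was read; sodium butyrate at 4.5 mM final served as control.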
FLuc counter: inhibits or activates purified firefly luciferase, miR-21 counter-screen; P08659; purified FLuc, Km substrates, luminescence inhibition; Potency, µM (highest dose often 57.5 µM), without a hit: at the top dose activity change, negative = inhibition, hits mostly inhibitors; 360,000 tested, 6.9% active; AID 588342;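 further: plate controls were vehicle for no effect and reference inhibitor for full effect; nearly all actives have a fitted effect of over 55% in size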
Target sequence (P08659 whole entry, looked up): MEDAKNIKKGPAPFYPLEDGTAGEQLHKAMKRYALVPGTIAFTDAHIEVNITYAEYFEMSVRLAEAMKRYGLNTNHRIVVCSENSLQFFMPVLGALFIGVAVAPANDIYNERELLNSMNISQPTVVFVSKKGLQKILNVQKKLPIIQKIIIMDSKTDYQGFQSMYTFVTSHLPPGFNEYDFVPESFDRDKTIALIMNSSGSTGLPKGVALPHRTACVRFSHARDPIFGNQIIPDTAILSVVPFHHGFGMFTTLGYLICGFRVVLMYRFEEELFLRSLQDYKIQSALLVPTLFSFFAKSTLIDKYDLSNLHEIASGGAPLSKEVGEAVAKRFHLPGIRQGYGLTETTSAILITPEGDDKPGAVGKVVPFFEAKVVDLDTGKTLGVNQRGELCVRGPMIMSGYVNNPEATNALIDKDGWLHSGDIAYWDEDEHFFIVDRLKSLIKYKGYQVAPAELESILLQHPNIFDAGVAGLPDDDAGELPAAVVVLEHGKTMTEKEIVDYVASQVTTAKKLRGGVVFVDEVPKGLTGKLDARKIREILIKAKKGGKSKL
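Purified P. pyralis luciferase, 10 nM final, with Km-level 10 uM D-luciferin and 10 uM ATP in 50 mM Tris acetate pH 7.5, 10 mM Mg acetate, 0.01% Tween-20, 0.05% BSA; 6-point qHTS titration about 60 µM downward; luminescence read.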
ELG1 DNA repair: blocks ELG1-dependent DNA repair in HEK293T cells. HEK293T ELG1-luciferase reporter, luminescence, 16 h; DNA damage induced by 5-fluorouridine. Potency, µM (top dose mostly 46.1 µM), without a hit: at the top dose activity change, negative = inhibition, actives largely listed as inhibitors. 330,000 tested, 2.3% active. AID 504467; further: on the % scale 0 is the no-effect control and ±100 the full control effect; nearly all actives have a fitted effect of over 55% in size
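In this reporter screen, reduction of luminescence relative to DMSO vehicle indicated activity. Compounds and 5-fluorouridine were added together to 2,000 cells per well, incubated for 16 hr at 37 °C, then developed with ONE-Glo.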
Rab9 prom act: activators of Rab9 promoter; Potency, µM (series often up to 9.22 µM), for the others: at the top dose activation, negative = inhibition, hits mostly activators; Huh7 Rab9 promoter-luciferase reporter, luminescence, 24 h; 320,000 tested, 2.8% active; AID 485297; further: % of control where 0% means no effect; nearly all actives have a fitted effect of over 60% in size
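Promoter activation is measured as luciferase luminescence in Huh7 cells stably transfected with a Rab9 promoter–luciferase construct, following 24 h compound exposure at 37 °C and 10 min reagent incubation at ambient temperature.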
The depositor's hits bear a star; ? = inconclusive; / = not tested or not shown; [ ] = another dose, or the depositor's remark. Sampled rows, rich in hits. Any-hit rate of the full collection: about 9.4%. The call rests on the fitted dose curve; in most records, active means well fitted curve in the direction sought with a large enough effect; inconclusive means small, poorly fitted or top-dose-only effect, or another doubt; inactive means no such curve, though single readings can be large; an effect the other way counts as inactive or inconclusive. Potency means the concentration at half of the fitted maximal effect.

SMILES	NPC1 prom act	ELG1 genotox	SMN2 splice up	FLuc counter	ELG1 DNA repair	Rab9 prom act
Cc1ccc([N+](=O)[O-])cc1S(=O)(=O)Nc1ccc(-c2ccc(N3CCCC3)nn2)cc1	11%	6%	/	?	?	2%
CC1(C)S[C@@H]2[C@H](NC(=O)C3(N)CCCCC3)C(=O)N2[C@@H]1C(=O)O	/	/	-18%[9.22 µM]	/	/	/
c1ccc(-c2nc3ccccc3[nH]2)cc1	3.5µM*	?	/	7.6µM*	?	1.6µM*
Cc1nc(N)sc1-c1csc(Nc2ccccc2)n1	?	16%	11µM*	11µM*	?	2.8µM*
C/C(=N\NC(=O)Cc1cccn1C)c1ccco1	-5%	3%	/	-12%	?	-4%
CCN1CCN(S(=O)(=O)c2ccc(Cl)c(C(=O)NC3CC3)c2)CC1	0%	2%	/	4%	?	-5%
CCOc1ccc(C2NC(=O)C(C#N)=C(S)N2c2ccc(OC)cc2)cc1OC (centres undefined)	3%	1%	-6%	21µM*	17%	3%
CC1CCN(C(=O)Cn2cc(SCc3ccccc3)c3ccccc32)CC1	/	/	/	-11%	/	/
CC(C)(C)Nc1ncnc2c1cnn2-c1ccccc1	0.35µM*	1µM*	2µM*	1.5µM*	?	0.4µM*
CC(=O)c1cccc(NC(=O)c2cc(-c3ccc(F)cc3)on2)c1	21%	11%	-12%	?	13%	0%
CC(=O)c1ccc(NC(=O)c2cnc(N3CCCC3)nc2C)cc1	/	/	/	-2%	/	/
COc1ccc(CCNc2ccc(N3C(=O)CC(C)C3=O)cc2[N+](=O)[O-])cc1OC (centres undefined)	-24%	-4%	-72%	-11%	3.7µM*	-27%
O=C(Nc1ccc2c(c1)CCC2)C1CCCN(c2ncccn2)C1 (centres undefined)	4µM*	?	13µM*	5.4µM*	?	?
O=C(COc1ccc(F)cc1)Nc1nccs1	2µM*	?	11µM*	7.6µM*	?	1µM*
Cc1ccc(S(=O)(=O)N(CC(=O)N2CCc3ccccc3C2)c2ccc(C)c(C)c2)cc1	/	/	18%	3%	/	/
COc1cc(OC)cc(C(=O)Nc2ccc(C(=O)Nc3ccccc3OC)cc2)c1	/	-11%	/	/	16µM*	/
CC(=O)Nc1nc(-c2ccc([N+](=O)[O-])cc2)cs1	18%	2%	-19%	1%	3%	?
COc1cccc(/C=N/NC(=O)C(C)n2nnc3ccccc32)c1 (centres undefined)	-1%	5%	-8%	-8%	1%	-3%
Cc1nn(-c2ccccc2)c(Cl)c1/C=N/Nc1nnc(C)c(=O)[nH]1	-5%	-6%	/	-2%	-2%	-4%
C=Cc1ccc(Cn2c(C)c(CNCCc3ccc(OCC)cc3)c(C(=O)O)c2C)cc1	/	/	-4%	-8%	/	/
COc1ccc(-c2[nH]c(-c3ccc4c(c3)OCO4)nc2-c2ccccc2)cc1	1%	-10%	-4%	?	?	-4%
Cc1ccsc1/C=C1\CCC(C2CCCC2)C1=O (centres undefined)	2.8µM*	?	/	2.1µM*	?	3.5µM*
COc1cn(-c2ccccc2)nc1C(=O)Nc1ccc(C)cc1Cl	1%	27%	/	6.7µM*	-9%	14%
Cc1ccc(N=Cc2sccc2C)cc1C	1%	0%	29%	1.9µM*	5%	2%
COCCNC(=O)c1noc2c1CCc1cc(OC)ccc1-2	3.5µM*	?	7.9µM*	?	?	?
SMILES	NPC1 prom act	ELG1 genotox	SMN2 splice up	FLuc counter	ELG1 DNA repair	Rab9 prom act
O=C(Nc1cccc2nsnc12)c1ccc2c(c1)OCCO2	?	?	?	11µM*	?	3.5µM*
CCOC(=O)Nc1ccc2c(c1)ncn2C1CCCCC1	3%	12%	22%	-1%[2.3 µM]	?	22%
Cc1cccc(C(=O)n2nc(-c3ccco3)nc2NCc2ccccc2)c1	/	/	8%	-6%	/	/
O=C(COC(=O)c1c2c(nc3ccccc13)/C(=C/c1ccco1)CC2)NC1CCCC1	19%	-2%	28%	5.4µM*	?	27%
Cc1cccc(Cc2c(C)nc3nc(SCc4ccccc4C)nn3c2C)c1	/	/	/	-4%	/	/
COc1ccc(NC(=O)c2c(-c3ccccc3Cl)noc2C)c(OC)c1	-1%	-11%	-12%	-1%	18µM*	3%
Cc1cccc(OCC(=O)Nc2c(C(=O)N3CCN(c4ccccc4F)CC3)oc3ccccc23)c1	/	/	/	-18%	/	/
